Measured values: the supplement of paper PMC10849652
Targets with a hit are over-represented here; the source holds about 7,900 in all. About 0.6% of all pairs of compound and target were hits. Unmarked numbers belong to inactive results.

Key:
Test in all cases: log2 fold change, soluble protein after heating vs DMSO (PISA); higher = thermal stabilisation; K562 cells, 10 uM, 30 min; active = over 0.2 and 3.5 SD of the protein, either way, in both replicates (recomputed)
[1] = compound: CC1=C(C=C(C=C1)NC(=O)C2=CC(=CC=C2)C(C)(C)C#N)NC3=CC4=C(C=C3)N=CN(C4=O)C
In short: (§1)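 K562 cells at 2×10^6 cells/mL were treated for 30 min with 10 μM compound, and aliquots were heated for 3 min over 48°C-58°C before pooling. Extraction used PBS with 0.5% NP-40 at 4°C, and soluble protein was the supernatant after 21,000xg for 90 min, measured by TMTpro 16plex LC-MS/MS with channel sums equalised. Thermal stability values, relative to control samples and from duplicates, are log2 fold changes.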

[2] = compound: CC1=C(C=C(C=C1)NC(=O)C2=CC(=CC=C2)N(C)C)NC(=O)C3=CC=C(C=C3)O
In short: as §1

[3] = compound: CC1=CC=C(C=C1)SC2=C3C=C(SC3=CN=C2)C(=O)N
In short: as §1

[4] = compound: CC1=NC(=CC=C1)C2=C(N=C(N2)C(C)(C)C)C3=CC4=NC=CN=C4C=C3
In short: as §1

Nexturastat A = compound: CCCCN(Cc1ccc(C(=O)NO)cc1)C(=O)Nc1ccccc1 [Nexturastat A]
In short: as §1

vemurafenib = compound: CCCS(=O)(=O)Nc1ccc(F)c(C(=O)c2c[nH]c3ncc(-c4ccc(Cl)cc4)cc23)c1F [vemurafenib]
In short: as §1

[5] = compound: CCCS(=O)(=O)Nc1ccc(F)c(C(=O)c2c[nH]c3ncc(Cl)cc23)c1F
In short: as §1

[6] = compound: CCCc1cc(C)[nH]c(=O)c1CNC(=O)c1cc(-c2ccnc(N3CCN(C)CC3)c2)cc2c1cnn2C(C)C
In short: as §1

givinostat = compound: CCN(CC)Cc1ccc2cc(COC(=O)Nc3ccc(C(=O)NO)cc3)ccc2c1 [givinostat]
In short: as §1

barasertib = compound: CCN(CCCOc1ccc2c(Nc3cc(CC(=O)Nc4cccc(F)c4)[nH]n3)ncnc2c1)CCOP(=O)(O)O [barasertib]
In short: as §1

[7] = compound: CC[C@@H]1C(=O)N(C)c2cnc(Nc3ccc(C(=O)NC4CCN(C)CC4)cc3OC)nc2N1C1CCCC1
In short: as §1

volasertib = compound: CC[C@@H]1C(=O)N(C)c2cnc(Nc3ccc(C(=O)N[C@H]4CC[C@H](N5CCN(CC6CC6)CC5)CC4)cc3OC)nc2N1C(C)C [volasertib]
In short: as §1

[8] = compound: CC[C@H](C)N1C=C(C2=C(C=C(C=C21)C3=CN=C(C=C3)N4CCNCC4)C(=O)NCC5=C(C=C(NC5=O)C)C)C
In short: as §1

epoxomicin = compound: CC[C@H](C)[C@@H](C(=O)N[C@@H]([C@@H](C)O)C(=O)N[C@@H](CC(C)C)C(=O)[C@]1(CO1)C)NC(=O)[C@H]([C@@H](C)CC)N(C)C(=O)C [epoxomicin]
In short: as §1

[9] = compound: CCn1c(C(=O)N(C2CC2)C2CC2)cc2c3c(ncn3C)c(Nc3cc(C)n(C)n3)nc21
In short: as §1

[10] = compound: CCn1cc(-c2ccnc3[nH]c(-c4cccc(CN(C)C)c4)cc23)c(-c2ccc(NC(=O)N(C)C)cc2)n1
In short: as §1

[11] = compound: CN(C)CC(=O)Nc1ccc2[nH]c(=O)c3ccccc3c2c1
In short: as §1

rosiglitazone = compound: CN(CCOC1=CC=C(C=C1)C[C@H]2C(=O)NC(=O)S2)C3=CC=CC=N3 (racemic) [rosiglitazone]
In short: as §1

[12] = compound: CN1C2=C(C3=C1C(=O)N(N=C3)CC4=CC(=CC=C4)N)SC(=C2)S(=O)C
In short: as §1

[13] = compound: CN1CCC(CNc2ccc3ncc(-c4cccc(OC(F)(F)F)c4)n3n2)CC1
In short: as §1

Chain of UniProt Q9Y5K3 (Q9Y5K3 whole entry, looked up): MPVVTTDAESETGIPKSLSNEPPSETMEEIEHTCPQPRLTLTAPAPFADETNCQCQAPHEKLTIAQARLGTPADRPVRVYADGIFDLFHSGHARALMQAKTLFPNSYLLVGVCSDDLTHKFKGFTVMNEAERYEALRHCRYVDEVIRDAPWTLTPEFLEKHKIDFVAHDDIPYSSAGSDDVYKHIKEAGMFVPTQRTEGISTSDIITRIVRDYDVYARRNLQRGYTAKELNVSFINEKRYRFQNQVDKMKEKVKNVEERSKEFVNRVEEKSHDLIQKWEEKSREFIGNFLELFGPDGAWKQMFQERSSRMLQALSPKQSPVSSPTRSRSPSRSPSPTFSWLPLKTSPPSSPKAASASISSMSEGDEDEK
Chain of UniProt Q6L8Q7 (Q6L8Q7 whole entry, looked up): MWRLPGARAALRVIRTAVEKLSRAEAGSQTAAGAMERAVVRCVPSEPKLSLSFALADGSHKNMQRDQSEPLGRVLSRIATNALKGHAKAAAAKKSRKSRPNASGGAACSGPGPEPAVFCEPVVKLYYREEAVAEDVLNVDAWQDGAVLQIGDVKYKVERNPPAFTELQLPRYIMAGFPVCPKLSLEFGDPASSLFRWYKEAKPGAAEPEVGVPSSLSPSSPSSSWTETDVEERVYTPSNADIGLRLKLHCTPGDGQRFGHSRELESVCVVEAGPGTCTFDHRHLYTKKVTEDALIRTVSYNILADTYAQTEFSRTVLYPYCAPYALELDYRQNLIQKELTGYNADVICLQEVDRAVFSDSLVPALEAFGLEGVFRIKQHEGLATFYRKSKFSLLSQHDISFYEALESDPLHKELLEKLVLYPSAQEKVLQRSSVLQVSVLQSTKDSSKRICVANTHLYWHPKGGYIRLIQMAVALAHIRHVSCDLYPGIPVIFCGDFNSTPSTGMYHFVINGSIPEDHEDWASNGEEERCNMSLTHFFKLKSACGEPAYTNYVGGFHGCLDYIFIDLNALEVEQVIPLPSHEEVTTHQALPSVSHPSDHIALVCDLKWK
Chain of UniProt Q9H300 (Q9H300 whole entry, looked up): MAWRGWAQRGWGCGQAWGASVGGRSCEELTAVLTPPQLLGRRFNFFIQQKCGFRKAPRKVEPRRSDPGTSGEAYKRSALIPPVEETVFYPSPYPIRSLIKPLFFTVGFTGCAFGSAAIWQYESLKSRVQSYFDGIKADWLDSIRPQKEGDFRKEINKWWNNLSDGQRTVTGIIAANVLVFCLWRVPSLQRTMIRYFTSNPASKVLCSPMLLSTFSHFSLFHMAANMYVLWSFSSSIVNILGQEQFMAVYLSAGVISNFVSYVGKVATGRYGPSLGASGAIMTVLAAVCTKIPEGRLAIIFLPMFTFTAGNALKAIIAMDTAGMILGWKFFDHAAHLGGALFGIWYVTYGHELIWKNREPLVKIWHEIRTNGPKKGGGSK
Chain of UniProt Q8WUM4 (Q8WUM4 whole entry, looked up): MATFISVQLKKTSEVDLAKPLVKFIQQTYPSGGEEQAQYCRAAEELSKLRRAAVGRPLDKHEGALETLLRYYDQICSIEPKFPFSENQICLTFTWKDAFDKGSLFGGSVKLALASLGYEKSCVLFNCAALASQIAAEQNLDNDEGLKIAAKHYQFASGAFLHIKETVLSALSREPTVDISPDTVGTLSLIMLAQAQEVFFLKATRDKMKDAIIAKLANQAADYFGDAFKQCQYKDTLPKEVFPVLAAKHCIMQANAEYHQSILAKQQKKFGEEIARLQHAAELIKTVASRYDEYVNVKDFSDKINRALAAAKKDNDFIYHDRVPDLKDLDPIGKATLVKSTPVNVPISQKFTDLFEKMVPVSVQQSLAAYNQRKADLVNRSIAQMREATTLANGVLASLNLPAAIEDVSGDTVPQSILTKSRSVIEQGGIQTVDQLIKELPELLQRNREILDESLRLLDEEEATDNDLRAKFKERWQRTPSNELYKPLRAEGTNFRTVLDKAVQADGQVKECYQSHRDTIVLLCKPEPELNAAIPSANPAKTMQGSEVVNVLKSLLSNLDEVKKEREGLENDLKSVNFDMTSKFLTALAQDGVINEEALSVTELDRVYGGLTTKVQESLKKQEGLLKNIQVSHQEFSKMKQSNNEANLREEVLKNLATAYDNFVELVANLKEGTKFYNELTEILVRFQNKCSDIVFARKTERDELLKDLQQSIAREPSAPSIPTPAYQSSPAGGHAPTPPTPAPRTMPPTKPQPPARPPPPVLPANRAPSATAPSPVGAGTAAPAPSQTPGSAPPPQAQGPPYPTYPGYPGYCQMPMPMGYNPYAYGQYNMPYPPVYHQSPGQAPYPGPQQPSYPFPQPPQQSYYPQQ
Chain of UniProt P62195 (P62195 whole entry, looked up): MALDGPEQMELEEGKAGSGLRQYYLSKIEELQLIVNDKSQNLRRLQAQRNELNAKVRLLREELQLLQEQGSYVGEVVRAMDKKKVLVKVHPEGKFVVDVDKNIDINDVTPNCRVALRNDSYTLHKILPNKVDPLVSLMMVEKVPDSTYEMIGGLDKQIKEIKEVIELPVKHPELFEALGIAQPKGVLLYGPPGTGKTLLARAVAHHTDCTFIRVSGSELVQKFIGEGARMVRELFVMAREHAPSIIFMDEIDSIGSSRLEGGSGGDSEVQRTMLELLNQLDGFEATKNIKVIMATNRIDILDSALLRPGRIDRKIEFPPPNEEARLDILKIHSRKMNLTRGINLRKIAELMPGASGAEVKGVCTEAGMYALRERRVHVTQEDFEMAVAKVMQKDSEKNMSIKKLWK
Chain of UniProt O95602 (O95602 whole entry, looked up): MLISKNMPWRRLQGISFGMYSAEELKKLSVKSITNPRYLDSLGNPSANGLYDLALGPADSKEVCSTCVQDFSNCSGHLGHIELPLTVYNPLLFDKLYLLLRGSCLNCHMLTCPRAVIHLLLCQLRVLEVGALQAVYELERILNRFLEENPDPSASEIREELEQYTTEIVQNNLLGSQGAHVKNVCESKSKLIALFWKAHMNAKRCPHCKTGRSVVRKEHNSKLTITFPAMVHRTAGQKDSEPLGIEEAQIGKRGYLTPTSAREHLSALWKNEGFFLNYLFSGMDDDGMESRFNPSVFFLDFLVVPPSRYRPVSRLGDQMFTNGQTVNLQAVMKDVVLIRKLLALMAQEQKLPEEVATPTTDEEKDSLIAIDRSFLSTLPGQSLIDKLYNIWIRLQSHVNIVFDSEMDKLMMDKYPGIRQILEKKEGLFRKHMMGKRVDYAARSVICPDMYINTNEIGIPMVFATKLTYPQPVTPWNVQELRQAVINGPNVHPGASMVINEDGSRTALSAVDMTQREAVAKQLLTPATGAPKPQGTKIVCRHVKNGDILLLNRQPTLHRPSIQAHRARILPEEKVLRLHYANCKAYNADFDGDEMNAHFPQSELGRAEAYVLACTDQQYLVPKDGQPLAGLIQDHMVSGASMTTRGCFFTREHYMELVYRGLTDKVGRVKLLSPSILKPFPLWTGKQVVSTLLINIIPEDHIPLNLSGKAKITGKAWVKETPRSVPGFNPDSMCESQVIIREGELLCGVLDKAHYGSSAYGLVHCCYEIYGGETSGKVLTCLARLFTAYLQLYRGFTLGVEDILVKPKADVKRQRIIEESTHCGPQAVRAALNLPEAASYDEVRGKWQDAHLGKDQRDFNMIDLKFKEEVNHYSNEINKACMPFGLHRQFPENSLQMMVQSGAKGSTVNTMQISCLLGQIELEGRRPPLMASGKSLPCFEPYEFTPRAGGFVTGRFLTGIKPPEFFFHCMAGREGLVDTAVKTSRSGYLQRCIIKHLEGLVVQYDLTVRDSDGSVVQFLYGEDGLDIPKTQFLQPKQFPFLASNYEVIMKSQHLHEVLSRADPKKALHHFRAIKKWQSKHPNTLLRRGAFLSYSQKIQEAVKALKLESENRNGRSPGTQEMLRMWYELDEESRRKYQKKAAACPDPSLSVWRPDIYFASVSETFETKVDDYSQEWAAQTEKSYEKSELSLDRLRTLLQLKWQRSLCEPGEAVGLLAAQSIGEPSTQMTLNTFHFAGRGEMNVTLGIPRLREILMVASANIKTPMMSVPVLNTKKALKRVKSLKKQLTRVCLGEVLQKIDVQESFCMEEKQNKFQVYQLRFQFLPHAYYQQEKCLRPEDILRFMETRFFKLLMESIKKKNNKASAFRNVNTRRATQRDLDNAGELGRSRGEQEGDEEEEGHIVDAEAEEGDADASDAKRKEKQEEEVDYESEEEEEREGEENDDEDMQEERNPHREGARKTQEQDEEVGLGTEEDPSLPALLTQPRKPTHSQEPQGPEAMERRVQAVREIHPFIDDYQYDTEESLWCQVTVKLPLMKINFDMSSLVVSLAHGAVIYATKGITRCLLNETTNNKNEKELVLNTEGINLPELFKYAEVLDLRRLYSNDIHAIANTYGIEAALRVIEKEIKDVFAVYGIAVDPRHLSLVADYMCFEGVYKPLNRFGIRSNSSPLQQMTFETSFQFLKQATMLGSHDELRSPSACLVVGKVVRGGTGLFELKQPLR
Chain of UniProt O43242 (O43242 whole entry, looked up): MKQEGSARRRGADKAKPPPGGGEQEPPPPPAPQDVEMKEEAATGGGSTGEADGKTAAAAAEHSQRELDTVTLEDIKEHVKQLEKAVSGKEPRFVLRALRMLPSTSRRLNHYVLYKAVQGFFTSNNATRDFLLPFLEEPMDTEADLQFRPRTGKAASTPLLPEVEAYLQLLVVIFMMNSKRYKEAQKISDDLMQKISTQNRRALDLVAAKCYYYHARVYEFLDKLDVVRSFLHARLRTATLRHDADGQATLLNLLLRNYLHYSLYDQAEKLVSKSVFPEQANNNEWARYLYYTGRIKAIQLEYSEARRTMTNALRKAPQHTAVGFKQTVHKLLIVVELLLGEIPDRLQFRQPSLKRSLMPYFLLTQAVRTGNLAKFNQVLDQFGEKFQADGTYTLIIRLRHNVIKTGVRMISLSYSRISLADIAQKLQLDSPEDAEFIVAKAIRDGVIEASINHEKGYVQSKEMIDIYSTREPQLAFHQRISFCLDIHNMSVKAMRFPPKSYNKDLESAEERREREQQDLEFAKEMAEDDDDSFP
Chain of UniProt Q15185 (Q15185 whole entry, looked up): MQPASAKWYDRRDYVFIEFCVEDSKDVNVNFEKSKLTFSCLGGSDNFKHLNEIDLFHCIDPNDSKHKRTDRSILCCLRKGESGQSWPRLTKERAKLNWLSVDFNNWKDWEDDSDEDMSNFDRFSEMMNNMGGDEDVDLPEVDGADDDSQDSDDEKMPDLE

| Target | log2 fold change [1] | log2 fold change [2] | log2 fold change [3] | log2 fold change [4] | log2 fold change (Nexturastat A) | log2 fold change (vemurafenib) | log2 fold change [5] | log2 fold change [6] | log2 fold change (givinostat) | log2 fold change (barasertib) | log2 fold change [7] | log2 fold change (volasertib) | log2 fold change [8] | log2 fold change (epoxomicin) | log2 fold change [9] | log2 fold change [10] | log2 fold change [11] | log2 fold change (rosiglitazone) | log2 fold change [12] | log2 fold change [13] |
| --- | --- | --- | --- | --- | --- | --- | --- | --- | --- | --- | --- | --- | --- | --- | --- | --- | --- | --- | --- | --- |
| PSMD11 (UniProt O00231) | 0.048 | -0.005 | 0.017 | -0.006 | 0.124 | -0.031 | 0.058 | 0.047 | -0.027 | -0.056 | 0.011 | 0.187 | 0.036 | -0.262 | -0.016 | 0 | 0 | -0.016 | 0.018 | 0.053 |
| PSMD3 (UniProt O43242) | 0.023 | 0.022 | -0.052 | -0.024 | 0.065 | -0.06 | -0.032 | 0.034 | -0.028 | -0.066 | 0.039 | 0.133 | 0 | -0.337 (active) | 0.01 | 0.02 | -0.01 | -0.01 | 0.027 | 0.067 |
| PPP1R35 (UniProt Q8TAP8) | -0.011 | 0.065 | 0.025 | 0.034 | -0.009 | -0.049 | 0.008 | -0.027 | 0.112 | -0.074 | 0.062 | 0.101 | -0.062 | 0.062 | 0.009 | 0.007 | -0.004 | 0.035 | 0.027 | -0.032 |
| PYGB (UniProt P11216) | -0.284 (active) | 0.015 | 0.008 | 0.005 | -0.074 | 0.009 | -0.023 | -0.044 | 0.012 | 0.001 | -0.199 | -0.572 (active) | 0.036 | -0.045 | -0.203 | 0.023 | 0.012 | -0.004 | 0.021 | -0.071 |
| PTMA (UniProt P06454) | 0.133 | -0.041 | 0.053 | 0.213 | -0.077 | 0.05 | -0.044 | -0.008 | -0.022 | -0.013 | -0.167 | 0.112 | -0.064 | 0.2 | 0.017 | -0.009 | -0.01 | -0.032 | -0.027 | -0.052 |
| PIK3CB (UniProt P42338) | -0.034 | -0.009 | 0.024 | 0.054 | 0.013 | 0.022 | -0.001 | -0.041 | 0.052 | 0.077 | 0.017 | -0.224 (active) | 0.082 | 0.033 | -0.01 | -0.071 | 0.008 | 0.078 | 0.003 | 0.175 |
| PSME4 (UniProt Q14997) | 0.017 | -0.02 | -0.024 | -0.017 | -0.034 | -0.014 | -0.005 | -0.043 | 0.022 | -0.007 | 0.076 | 0.038 | 0.04 | 0.35 (active) | -0.014 | -0.069 | 0.02 | 0.053 | 0.001 | -0.137 |
| POLR1A (UniProt O95602) | -0.082 | -0.019 | -0.198 | -0.185 | 0.489 (active) | 0.052 | 0.062 | 0.321 | 0.083 | 0.016 | 0.059 | 0.071 | -0.26 | -0.037 | 0.063 | -0.066 | -0.086 | 0.015 | 0.056 | 0.054 |
| PDCD6IP (UniProt Q8WUM4) | 0.032 | -0.079 | 0.077 | 0.058 | 0.066 | 0.106 | 0.153 | 0.119 | 0.183 | 0.135 | -0.219 | -0.694 (active) | 0.166 | 0.082 | -0.097 | -0.06 | 0.116 | 0.097 | 0.043 | -0.256 |
| PARL (UniProt Q9H300) | 0 | 0.025 | 0.02 | 0.002 | -0.098 | -0.014 | 0.057 | -0.036 | 0.068 | -0.022 | -0.059 | -0.008 | -0.009 | -0.076 | 0.031 | -0.062 | -0.035 | 0.035 | -0.004 | -0.134 |
| PSMC5 (UniProt P62195) | 0.014 | 0.011 | -0.029 | -0.05 | 0.003 | -0.048 | -0.053 | 0.032 | -0.082 | -0.034 | 0.043 | 0.178 | -0.002 | -0.308 (active) | 0.024 | 0.039 | -0.029 | -0.014 | 0.015 | 0.066 |
| PDE12 (UniProt Q6L8Q7) | 0.049 | 0.006 | 0.024 | 0.026 | -0.064 | -0.006 | 0.03 | -0.01 | -0.027 | 0.014 | -0.035 | -0.056 | -0.008 | 0.04 | 0.003 | -0.038 | 0.026 | 0.028 | -0.078 | -0.014 |
| PCYT1B (UniProt Q9Y5K3) | 0.007 | 0.022 | 0.011 | 0.034 | -0.06 | 0.022 | 0.049 | -0.031 | 0.038 | 0.048 | -0.105 | -0.315 (active) | 0.08 | 0.001 | -0.033 | 0 | 0.012 | 0.041 | -0.007 | 0.035 |
| PTGES3 (UniProt Q15185) | 0.039 | -0.073 | 0.044 | 0.078 | -0.046 | 0.032 | 0.111 | 0.034 | 0.026 | 0.064 | -0.21 | -0.504 (active) | 0.096 | 0.041 | 0 | -0.11 | 0.049 | 0.048 | -0.045 | -0.134 |
| PRKACB isoform 2 (UniProt P22694) | -0.014 | 0.015 | 0.011 | 0.077 | 0.059 | -0.007 | 0.031 | -0.129 | -0.024 | 0.036 | -0.025 | -0.031 | 0.004 | -0.033 | 0.008 | -0.009 | -0.048 | 0.025 | -0.042 | -0.022 |
